Assay results taken from ChEMBL document CHEMBL3433997, “St. Jude Leishmania screening dataset” (2016).

What was measured:
Assay type in all cases: functional
[1] = target: Solute carrier family 2, facilitated glucose transporter member 1 (Homo sapiens) (UniProt P11166); assay: ST_JUDE_LEISH: Cytotoxicity at 2uM final concentration against transgenic Leishmania Mexicana promastigotes LmGLUT1 that are glucose transport deficient and complemented with the human glucose transporter GLUT1. Activity is measured by DNA content using SYBR green in vitro
[2] = target: Hexose transporter 1 (Plasmodium falciparum) (UniProt O97467); assay: ST_JUDE_LEISH: Cytotoxicity at 2uM final concentration against transgenic Leishmania Mexicana promastigotes LmPfHT that are glucose transport deficient and complemented with the Plasmodium falciparum hexose transporter. Activity is measured by DNA content using SYBR green in vitro
[3] = target: Glucose transporter (Leishmania mexicana) (UniProt O61059); assay: ST_JUDE_LEISH: Cytotoxicity at 2uM final concentration against transgenic Leishmania Mexicana promastigotes LmGT2 that are glucose transport deficient and complemented with the L. Mexicana glucose transporter 2. Activity is measured by DNA content using SYBR green in vitro

Chain of Solute carrier family 2, facilitated glucose transporter member 1 (Homo sapiens) (P11166 whole entry): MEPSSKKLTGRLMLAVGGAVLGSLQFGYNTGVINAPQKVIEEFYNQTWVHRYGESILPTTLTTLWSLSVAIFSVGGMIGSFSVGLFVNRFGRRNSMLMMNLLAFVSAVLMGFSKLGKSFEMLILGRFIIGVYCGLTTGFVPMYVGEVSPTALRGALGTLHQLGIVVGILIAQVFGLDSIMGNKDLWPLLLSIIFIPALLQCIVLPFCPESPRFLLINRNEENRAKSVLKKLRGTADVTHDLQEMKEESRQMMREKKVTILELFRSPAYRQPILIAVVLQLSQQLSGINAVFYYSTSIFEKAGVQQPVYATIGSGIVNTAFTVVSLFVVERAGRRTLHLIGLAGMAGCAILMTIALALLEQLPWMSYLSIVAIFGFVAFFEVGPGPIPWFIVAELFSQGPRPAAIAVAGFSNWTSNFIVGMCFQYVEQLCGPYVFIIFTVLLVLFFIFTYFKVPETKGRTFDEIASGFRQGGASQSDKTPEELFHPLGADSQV

| SMILES | inhibition [1] | inhibition [2] | inhibition [3] |
| --- | --- | --- | --- |
| Cc1cc(C2CCN(CCCCNC(=O)c3ccc(-c4ccc(C(F)(F)F)cc4)cc3)CC2)c(C)cc1OCCO | 5.21% | 5.28% | 2.63% |
| CCCNCc1ccc(-c2ccc(CN(CCOC)C(=O)[C@H]3CCCO3)cc2)nc1 | 4.56% | 4.55% | 4.1% |
| O=C(Nc1ccccc1Cl)N(Cc1cc(Cl)cc(Cl)c1)CC(O)COc1ccc(Cl)c(F)c1 (stereo unspecified) | 2.94% | 2.72% | -2.7% |
| CN(C)CCNCc1ccc(-c2ccc3c(Nc4ccc(Oc5ccccc5)cc4)ccnc3c2)o1 | -1.6% | -1.01% | -0.02% |
| CCN(CC)CCN(Cc1ccc(-c2ccc(C(F)(F)F)cc2)cc1)C(=O)Cn1c(CCc2cccc(F)c2F)nc(=O)c2ccc(F)cc21 | 2.25% | 1.35% | 2.49% |
| O=C(C=CC(=O)N1CCCCC1)NCc1ccccc1 | 2.97% | 3.29% | 2% |
| O=C(COc1cnc2ccccc2n1)Nc1ccccc1Sc1ccc(Cl)cc1 | 4.91% | 3.31% | 3.2% |
| CCCNC(=O)c1cncc(-c2ccc(CNC3Cc4ccccc4C3)cc2)c1 | 0% | 0.51% | -1.1% |
| O=C(NC1CCCCC1)C(c1cccs1)N(CCc1ccccc1)C(=O)c1ccco1 (stereo unspecified) | 1.57% | 1.89% | 0.46% |
| OC(CNc1ccnc(Nc2cccc(Cl)c2)n1)c1ccccc1C(F)(F)F (stereo unspecified) | 4.32% | 4.32% | -0.94% |
| C[C@@H](COc1ccc(-c2ccccc2)cc1)CON1C(N)=NC(N)=NC1(C)C | 69.6% | 76.5% | 50.3% |
| CC(C)Oc1ccc2ccccc2c1CNCCCCCCNCc1c(OC(C)C)ccc2ccccc12 | 31.1% | -0.9% | 50.6% |
| COc1cccc(C(O)CNc2ccnc(Nc3ccc(Cl)cc3)n2)c1 (stereo unspecified) | 6% | 5.73% | 1.85% |
| CCN(CC)CCN(Cc1ccc(-c2ccc(C(F)(F)F)cc2)cc1)C(=O)Cn1c(SCc2ccc(F)cc2)nc(=O)c2sccc21 | 5.28% | 2.81% | 4.07% |
| CC(C)(C)c1cc(NC2CC2)nc(-c2ccccn2)n1 | 1.4% | 3.18% | 4.03% |
| Cc1noc(C)c1-c1cccc(CNCc2ccc(-c3ccc(-c4nc5cc(C(F)(F)F)ccc5[nH]4)s3)cc2)c1 | 3.88% | 3.12% | 0.04% |

| SMILES | inhibition [1] | inhibition [2] | inhibition [3] |
| --- | --- | --- | --- |
| CC(C)C(NC(=O)c1c(F)cccc1F)C(=O)Nc1ccc(Cc2nc3ccccc3s2)cc1 (stereo unspecified) | -1.47% | 2.55% | 1.42% |
| Cc1ccc2nc(N/C(N)=N/C(=O)NC3CCCCC3)nc(C)c2c1 | 3.24% | 4.89% | 2.16% |
| CC(C)(C)c1ccc(CN(C[C@@H](O)CNS(=O)(=O)c2cc(Cl)cc(Cl)c2)C(C)(C)C)cc1 | 0.82% | 0.36% | -0.02% |
| COc1ccc2nccc(N3CCN(CCNCc4ccc5c(n4)NC(=O)CO5)CC3)c2n1 | 11.2% | 9.11% | 10.1% |
| O=C(CN1CCC2(CCC1=O)CC(=O)c1ccccc1O2)NCCN1CCOCC1 (stereo unspecified) | 2.45% | 7.44% | 4.93% |
| COc1ccc(CN2CCCC(N3CC4(OC3=O)c3ccccc3-c3ccccc34)C2)c(O)c1 (stereo unspecified) | 5.47% | 4.69% | 4.18% |
| O=C(Nc1ccc2c(c1)OCO2)NC1CCN(c2ccnc(NCc3ccc(F)cc3)n2)CC1 | 2.05% | 2.3% | 0.61% |
| CCN(CC)S(=O)(=O)n1ncc2c3c(N)nc(N)nc3ccc21 | -2.64% | 0.17% | -2.31% |
| CN1CCN(c2cccc(-c3nnc(-c4ccc(OCC(=O)NCc5cccc(C(F)(F)F)c5)c([N+](=O)[O-])c4)o3)c2)CC1 | 8.88% | 8.11% | 6.46% |
| COc1ccc(C(=O)CCC(=O)N(Cc2ccc(-c3ccc(CNCCc4ccccc4)cn3)cc2)C(C)CN(C)C)cc1F (stereo unspecified) | 2.12% | 1.14% | 0.82% |
| O=C(NC1CC1)c1cnc(N2CCCC(c3ccccc3)C2)c(Cl)c1 (stereo unspecified) | 0.97% | -0.31% | -4.58% |
| Cc1ccc2nc(-c3ccc(/C=C/C(=O)NC4CCN(Cc5ccccc5)CC4)cc3)[nH]c2c1C | 8.42% | 8.63% | 9.58% |
| CN1CCN(CC(=O)Nc2ccc(-c3cccc(-c4nc5cc(F)ccc5[nH]4)c3)cc2)CC1 | -0.65% | 0.74% | -1.87% |
| CC(C)c1sc(N2CCN(C)CC2)nc1C(=O)Nc1ccc(F)cc1C(F)(F)F | 5.47% | 6.04% | 2.97% |
| O=C(NCC1CCC(C(=O)NCCN2CCCCC2)CC1)c1ccc(O)c(-c2ccc(Cl)c(Cl)c2)c1 (stereo unspecified) | -0.83% | 0.49% | 0.18% |
| N#Cc1ccccc1Sc1ccccc1C(=O)Nc1ccc2ccccc2n1 | 7.84% | 11.5% | 7.12% |
